The list is not random: actives were taken first. Their share in the collection is about 2.4%.
D2 ag-1 – D2 dopamine receptor (human) agonism. HEK293 T-REx D2 cells, calcium flux agonist mode. activation, % at 2 µM. 0.53% of 340,000 active. AID 485358;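 active = activation over 3 SD above normal in the single-dose calcium agonist read, cut at about 30% in these data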; also: 0% is about no effect
Target sequence (P14416 whole entry, looked up): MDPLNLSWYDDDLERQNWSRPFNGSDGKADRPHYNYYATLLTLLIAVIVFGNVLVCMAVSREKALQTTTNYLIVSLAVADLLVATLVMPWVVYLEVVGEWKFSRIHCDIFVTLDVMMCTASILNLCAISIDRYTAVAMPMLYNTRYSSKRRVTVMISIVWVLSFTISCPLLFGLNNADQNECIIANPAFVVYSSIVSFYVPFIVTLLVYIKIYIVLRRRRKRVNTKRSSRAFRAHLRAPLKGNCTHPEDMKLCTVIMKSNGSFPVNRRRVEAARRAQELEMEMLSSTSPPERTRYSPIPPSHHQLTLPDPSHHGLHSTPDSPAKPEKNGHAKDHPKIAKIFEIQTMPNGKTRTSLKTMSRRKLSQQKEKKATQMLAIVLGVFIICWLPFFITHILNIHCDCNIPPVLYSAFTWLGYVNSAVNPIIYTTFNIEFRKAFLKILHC
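Calcium-flux readout, 1 cycle/sec over 180 s following compound pin transfer, in inducible HEK293 Trex D2 cells (force-coupled); dopamine controls included. Positive calcium responses during this window marked compounds as potential agonists.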
D2 antagonist – antagonizes the human D2 dopamine receptor. P14416. inhibition, % at 10 µM. HEK293 TREx D2 cells, calcium flux, dopamine EC80. 2% of 340,000 active; in the data active = inhibition above about 30%; inactive = below that, where a call was filed; also: 0% is about no effect
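HEK293 T-REx D2 cells, tet-induced, calcium dye no-wash. Cpd pintool add, 180 s kinetic, then EC80 DA, 180 s kinetic. Ca flux read.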
D2 PAM-1 – positive allosteric modulators of human D2 dopamine receptor | P14416 | HEK293 T-REx D2, calcium flux, EC20 dopamine potentiation | potentiation, % at 10 µM | 0.34% of 340,000 active | AID 485347;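 active = potentiation over 3 SD above the plate norm, cut at about 30% in these data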; also: 0% is about no effect
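Potentiation of an EC20 dopamine calcium response is measured in a force-coupled, tetracycline-inducible Hek293 Trex D2 line. Compound-only kinetic reads over 180 s flag agonists before dopamine addition.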
D2 ag-2 – human D2 receptor agonism in beta-arrestin assay. activation, % (test concentration not listed). P14416. 0.084% of 360,000 active. DiscoveRx PathHunter D2 beta-arrestin, luminescence, 90 min; 100% = 57 uM dopamine signal; in the data active = activation above about 40%
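DiscoveRx PathHunter D2 beta-arrestin cells (2,100/well) attached overnight, then compound-stimulated 90 min at 37 C in HBSS/10 mM HEPES/0.1% Tween-20 buffer; beta-galactosidase complementation read by luminescence after 1 h at ambient temperature. Dopamine 57 uM final (EC100) as control.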
D2 PAM-2 – human D2 receptor positive allosteric modulation. P14416. DiscoveRx D2 beta-arrestin cells, luminescence, 90 min; 100% = 57 uM dopamine signal. potentiation, % (no concentration beside the values). 0.23% of 360,000 active; in the data active = potentiation above about 50%
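PathHunter beta-arrestin assay in DiscoveRx D2 cells. Compounds were added with an EC20 of dopamine (50 nM final) for 90 min at 37 deg C. Luminescence was read 1 h after detection reagent, with 57 uM dopamine as the EC100 control.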
Active calls of the source: *.

Screening Cc1ccc(NC(=O)CSc2ncc3c(n2)-c2ccccc2N(C)S3(=O)=O)c(Cl)c1 returned D2 ag-1 0 and D2 PAM-1 7.
CC1=C(C#N)C2(O)C(=O)c3ccccc3C2(O)N1 (configuration not stated) was read as D2 ag-1 2, D2 antagonist -7, D2 PAM-1 -7, D2 ag-2 0 and D2 PAM-2 -4.
COc1cccc(NC(=O)CCc2nnc3n(CC(C)C)c(=O)c4ccccc4n23)c1 was read as D2 ag-1 0 and D2 PAM-1 3.
`COc1cc(C(=O)NCc2ccc3c(c2)CCN3C(=O)c2ccc(Cl)cc2)cc(OC)c1OC` gave D2 ag-1 0 and D2 PAM-1 7.
Screening COc1cccc(N2CCN(Cc3ccsc3)CC2)c1 returned D2 ag-1 18, D2 antagonist 48*, D2 PAM-1 -23, D2 ag-2 0 and D2 PAM-2 -18.
`CN1CCN(CCCC(=O)c2ccc(F)cc2)CC1` gave D2 ag-1 -1, D2 antagonist 21, D2 PAM-1 -20, D2 ag-2 -4 and D2 PAM-2 -52.
Screening COc1cccc(-n2c(SCC(N)=O)nc3ccccc3c2=O)c1 returned D2 ag-1 5, D2 antagonist 28, D2 PAM-1 11, D2 ag-2 -1 and D2 PAM-2 4.
Screening Cc1nnc(NC(=O)CCC2CCCCC2)s1 returned D2 ag-2 -3 and D2 PAM-2 -4.
For COc1ccc(CCn2c(C)nc3c(c(=O)c4ccccc4n3C)c2=O)cc1 the results were D2 ag-1 3, D2 antagonist 49*, D2 PAM-1 25, D2 ag-2 2 and D2 PAM-2 -17.
O=C(CCN1C(=O)c2ccc([N+](=O)[O-])cc2C1=O)Nc1cccc(O)c1 was read as D2 ag-1 -1, D2 antagonist -13, D2 PAM-1 5, D2 ag-2 inconclusive and D2 PAM-2 63*.
Screening COc1ccc(NC(=O)c2nn(C)c3c2CS(=O)(=O)c2ccccc2-3)cc1 returned D2 ag-1 1, D2 antagonist -6, D2 PAM-1 37*, D2 ag-2 0 and D2 PAM-2 -15.
For CCOC(=O)c1nccnc1C(=O)Nc1cccc(C(F)(F)F)c1 the results were D2 ag-1 -1, D2 antagonist 32*, D2 PAM-1 -16, D2 ag-2 0 and D2 PAM-2 -10.
CC(C)CCOP(=O)(c1ccc(N(C)C)cc1)C(O)c1ccccc1F (configuration not stated) was read as D2 PAM-1 8, D2 ag-2 -2 and D2 PAM-2 -6.
`CCOC(=O)C(=NCCCN(C)C)NNc1ccc(Br)cc1` gave D2 ag-1 0, D2 antagonist -1, D2 PAM-1 2, D2 ag-2 5 and D2 PAM-2 -11.
Screening Cc1cc(N2CCN(Cc3ccccc3)CC2)n2nc(C)c(-c3ccccc3)c2n1 returned D2 ag-1 -1, D2 antagonist 18, D2 PAM-1 -12, D2 ag-2 -3 and D2 PAM-2 -8.
For COc1cccc(-c2noc(C3CCCN(C(=O)c4ccc(F)cc4F)C3)n2)c1 (configuration not stated) the results were D2 ag-1 -1, D2 antagonist 33*, D2 PAM-1 19, D2 ag-2 -4 and D2 PAM-2 0.
Nc1nc(-c2ccc(Cl)cc2)cn1N was read as D2 ag-1 0, D2 antagonist 30*, D2 PAM-1 5, D2 ag-2 -3 and D2 PAM-2 -6.
`CC(=O)c1cc2cc(O)ccc2o1` gave D2 ag-1 1, D2 antagonist -10, D2 PAM-1 -3, D2 ag-2 -2 and D2 PAM-2 -9.
CC1(C)CC(=O)c2cc(OCC(=O)NCCN3CCCc4ccccc43)ccc2O1 was read as D2 ag-1 34*, D2 antagonist -10, D2 PAM-1 -20, D2 ag-2 2 and D2 PAM-2 -20.
Screening CCCC(=O)Nc1nc(C(=O)OCC)cs1 returned D2 ag-1 0, D2 antagonist -14, D2 PAM-1 6, D2 ag-2 -2 and D2 PAM-2 -4.
For O=C1S/C(=C/c2ccc(N3CCOCC3)o2)C(=O)N1Cc1ccc(F)cc1 the results were D2 ag-1 20, D2 antagonist 4, D2 PAM-1 -9, D2 ag-2 -2 and D2 PAM-2 2.
Cc1cccc(Cn2c(CN3CCCC(C)C3)nc3c2c(=O)n(C)c(=O)n3C)c1 (configuration not stated) was read as D2 ag-1 0 and D2 PAM-1 -12.
`CCc1nnc(SCc2nc(-c3ccccc3Cl)oc2C)c2cc3sc(C)cc3n12` gave D2 ag-1 1 and D2 PAM-1 0.
Screening CCNc1nc(NCC)nc(N/N=C/c2ccc(O)c(O)c2)n1 returned D2 ag-1 0, D2 antagonist 44*, D2 PAM-1 2, D2 ag-2 14 and D2 PAM-2 8.
`FC(F)(F)c1cccc(N2CCN(Cc3ccoc3)CC2)c1` gave D2 ag-1 0, D2 antagonist 103*, D2 PAM-1 -29, D2 ag-2 -1 and D2 PAM-2 -14.
For Cc1ccc(OCC(=O)Nc2ccc3c(c2)nc(CCN2CCN(c4ccccn4)CC2)n3C)cc1 the results were D2 ag-2 2 and D2 PAM-2 -25.
For O=C(COC(=O)c1cccnc1)Nc1cccc2ccccc12 the results were D2 ag-1 0, D2 antagonist 32*, D2 PAM-1 2, D2 ag-2 -7 and D2 PAM-2 -5.
Screening CCOC(=O)c1noc2ncn(CC(=O)Nc3ccc(C)c(F)c3)c(=O)c12 returned D2 ag-1 1 and D2 PAM-1 -2.
COc1cc(/C=C/C(=O)OCC(=O)NC(=O)NC(C)C)ccc1OCC#N was read as D2 ag-1 0, D2 antagonist 46*, D2 PAM-1 3, D2 ag-2 -3 and D2 PAM-2 -7.
COc1ccc(S(=O)(=O)n2nc(-c3cc(OC)c(OC)c(OC)c3)cc2N)cc1OC was read as D2 ag-1 0, D2 antagonist 1, D2 PAM-1 3, D2 ag-2 -2 and D2 PAM-2 -1.
`COc1ccc(OC)c(-n2c(=O)[nH]c3cc(C(=O)NCCc4ccc(OC)c(OC)c4)ccc3c2=O)c1` gave D2 ag-1 -1 and D2 PAM-1 10.
For Cc1ccccc1Nc1c(-c2ccc(N3CCOCC3)cc2)nc2ccc(Cl)cn12 the results were D2 ag-1 -1 and D2 PAM-1 -2.
`CCN(CC)c1ccc2c(c1)oc(=O)c1c(Cl)cc(=O)oc12` gave D2 ag-1 48*, D2 antagonist 51*, D2 PAM-1 -5, D2 ag-2 -5 and D2 PAM-2 -33.
Screening COc1cccc(C2C(C(=O)Nc3ccc(Cl)cc3)=C(C)Nc3c(C(=O)Nc4ccccc4)cnn32)c1OC (configuration not stated) returned D2 ag-1 1 and D2 PAM-1 -6.

Assay outcomes deposited in PubChem by National Center for Advancing Translational Sciences (NCATS).
